Screening results from PubChem BioAssay.
Sfp inh – qHTS Assay for Inhibitors of Bacillus subtilis Sfp phosphopantetheinyl transferase (PPTase); Potency, µM, actives largely listed as inhibitors; Biochemical Sfp PPTase activity, qHTS; AID 1490, 2009; 4'-phosphopantetheinyl transferase ffp (Bacillus subtilis), Q9F4F7; 3.5% of 310,000 active;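 note: the enzyme is Sfp with the accession as filed and its product quenches rhodamine fluorescence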
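Buffer: 50 mM Hepes-Na pH 7.6, 10 mM MgCl2, 0.01% Nonidet P-40, 0.01% BSA. Enzyme 15 nM, pre-exposed to compound 15 min; substrates then added and fluorescence change tracked over 30 min.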
VDR inhibitor – Inhibitors of the vitamin D receptor (VDR): qHTS; Vitamin D3 receptor (Homo sapiens), P11473; VDR-SRC2-3 peptide fluorescence polarization, 2 h; Potency, µM, actives largely listed as inhibitors; 0.93% of 400,000 active; AID 504847, 2011
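Compounds are added to VDR with labelled SRC2-3 coactivator peptide and held 2 h at room temperature. Inhibition of the VDR–peptide interaction is then read as a change in fluorescence polarization.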
G9a inh – qHTS Assay for Inhibitors of Histone Lysine Methyltransferase G9a; Potency, µM (doses to about 102 µM), usual class: inhibitors; G9a H3K9 monomethylation, AlphaScreen, 2 h; 8.8% of 350,000 active; AID 504332, 2011; note: nearly all actives have a fitted effect of over 75% in size
Target sequence (Q96KQ7 913-1193 limits assumed): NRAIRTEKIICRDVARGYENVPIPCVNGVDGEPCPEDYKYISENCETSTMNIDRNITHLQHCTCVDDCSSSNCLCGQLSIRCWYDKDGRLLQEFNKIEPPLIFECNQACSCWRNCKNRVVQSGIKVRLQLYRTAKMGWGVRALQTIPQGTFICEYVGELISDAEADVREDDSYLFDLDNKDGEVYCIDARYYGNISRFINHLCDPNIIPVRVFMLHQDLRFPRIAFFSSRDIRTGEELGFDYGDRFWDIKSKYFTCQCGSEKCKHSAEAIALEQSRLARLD
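Compounds were preincubated with 20 nM G9a for 15 min, after which biotinylated H3K9 peptide (500 nM) and SAM (20 uM) started a 2 h room-temperature reaction. Monomethylated product was quantified by antibody-based AlphaScreen chemiluminescence.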
Mm-Cpn inhibitor – Inhibitors of TCP-1 ring complex (TRiC) of Methanococcus maripaludis (MmCpn): qHTS | Potency, µM (doses to about 76.9 µM), usual class: inhibitors | purified Mm-Cpn ATPase, ADP Transcreener TR-FRET | Chaperonin Mm-Cpn (Methanococcus maripaludis) | 0.031% of 330,000 active; note: nearly all actives have a fitted effect of over 80% in size
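Measured: ADP formation by purified Mm-CPN. Conditions: 25 nM protein, 10 uM ATP, Tris pH 7.4 with Mg2+, K+ and DTT, 37°C for 30 min. Detection: Transcreener HTRF after 30 min at room temperature.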
PLK1 PBD block – qHTS for Inhibitors of PLK1-PDB (polo-like kinase 1 - polo-box domain): Primary Screen; 2.8% of 360,000 active; Plk1 PBD binding of FITC phosphopeptide, fluorescence polarization; Potency, µM, hits mostly inhibitors; AID 720504, 2013; Serine/threonine-protein kinase PLK1 (Homo sapiens), P53350; note: series mostly up to about 57 µM; nearly all actives have a fitted effect of over 65% in size
CCT modulator – High-Throughput Screening for Modulators of Cytosolic Chaperonin Activity | purified chaperonin ATPase assay, HTRF ADP detection, 30 min | activity change, % (test concentration not listed), hits read low | 0.3% of 360,000 active | AID 651819, 2012; in the data active = activity change below about -30%
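TRiC at 40 or 20 nM final (batch-dependent) in 30 mM Tris pH 7.4, 100 mM KCl, 5 mM MgCl2, 1 mM DTT, with compound at single 76 uM and 10 uM ATP, 30 min at 37 deg C. ADP detected by HTRF Transcreener, 665/615 ratio.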
Hits are given with their value; 0 = inactive; ? = inconclusive; - = no result shown; [ ] = dose if it differs, or a comment. In the library only some 10% were active in any assay of this set; here they are far more common. Unless noted, calls come from the whole dose curve; as a rule, active = well fitted curve in the direction sought with a large enough effect; inconclusive = small, poorly fitted or top-dose-only effect, or another doubt; inactive = no such curve, though single readings can be large; an effect the other way counts as inactive or inconclusive.

SMILES	Sfp inh	VDR inhibitor	G9a inh	Mm-Cpn inhibitor	PLK1 PBD block	CCT modulator
Cc1cc(C)c(NC(=O)/C=C\C(=O)O)c(Cl)c1	0	0	?	0	0	0
Cc1ccc(NC(=O)CSc2nc(=O)n(Cc3cccnc3)c3c2CCC3)cc1F	-	0	0	-	-	-
O=c1[nH][nH]c2c1[C@H](c1ccc(Cl)cc1)O[C@H](C1CC1)C2	-	-	-	-	12µM	0
c1cc2c(cn1)cnc1cscc12	0	0	79.4µM	0	0	0
C=CCNc1nc(N)c(C(=O)Nc2cc(C)on2)s1	?	0	?	0	0	0
COc1ccccc1CNc1ccc(-c2nc(C(C)C)no2)cc1[N+](=O)[O-]	-	0	0	-	-	-
COc1ccc(-n2c(Cc3ccccc3)nnc2SCc2nc(-c3cccs3)no2)cc1	-	0	?	-	-	-
COC(=O)c1ccc(/C=N/NC(=O)CC(=O)NC(C)C)cc1	0	0	0[0.0925 µM]	0	0	0
CC(C)n1ncc2c(C(=O)O)cc(C3CC3)nc21	0	?	0	0	29.9µM	0
CCOC(=O)Cc1csc(NC(=O)/C=C/c2ccc(Cl)cc2)n1	0	0	0	0	0	0
OCc1ccccc1SSc1ccccc1CO	-	8.9µM	-	-	0.27µM	0
CCOC(=O)c1ccc(NC(=O)Cn2ncc3c(C)n(Cc4ccccc4F)c(C)c3c2=O)cc1	-	0	0	-	-	-
O=C(O)CN1C(=O)/C(=C\c2cc([N+](=O)[O-])ccc2OCc2ccccc2Cl)SC1=S	79µM	?	35µM	0	27µM	0
CO/N=C/c1ccc(Oc2ccc(C)cc2)c([N+](=O)[O-])c1	0	28.2µM	0	0	11.9µM	0
N#Cc1cnc(SCCc2ccccc2)nc1N	0	0	?	0	0	0
CCOC(=O)CSc1nc2c(sc(=S)n2-c2ccc(CC)cc2)c(=O)[nH]1	0	0	?	0	0	0
COc1ccc(NC(=O)CC2C(=O)N(c3cccc(C)c3)C(=O)N2C2CCCCC2)cc1 (stereo not drawn)	?	0	0	0	0	0
CC(=O)c1n[nH]nc1NC(=O)c1ccccc1	0	0	50µM	0	0	0
CC(=O)c1ccc(N/N=C(/C(N)=O)C2=NC(C)(C)Cc3ccccc32)cc1	0	0	11µM	0	0	0
CCOC(=O)c1c(-c2ccc(C)cc2)csc1NC(=O)c1cc(=O)c2cc(C)ccc2o1	-	28.2µM	?	-	-	-
CCC1CN(C(=O)N2CCC(C(=O)NCc3ccc(C)o3)CC2)c2cc(C)ccc2O1 (stereo not drawn)	0	0	45µM	0	0	0
COc1ccc(C2CC(c3ccccc3)Oc3c(C)ccc(C(C)C)c32)cc1 (stereo not drawn)	0	0	-	-	-	-
O=C(O)/C=C/C(=O)Nc1ccc(-n2ccc(C(F)(F)F)n2)cc1	0	0	45µM	0	0	0
O=C(CSc1nc2c(cnn2-c2ccccc2)c(=O)[nH]1)N1CCOCC1	0	0	0[0.0925 µM]	0	13.4µM	0
CCOC(=O)C1CCN(S(=O)(=O)c2ccc(CC)cc2)CC1	0	40µM	0	0	8.4µM	0
COc1cccc(C(C2C(=O)CC(C)(C)CC2=O)C2C(=O)CC(C)(C)CC2=O)c1	0	?	79µM	0	?	0
CC(=O)N/C(=C\c1ccccc1)C(=O)NC(C)C(=O)O (stereo not drawn)	0	0	56.2µM	0	0	0
Cc1ccc(CNC(=O)C2(CC(C)C)C=CCN2C(=O)c2ccccc2)o1 (stereo not drawn)	39.8µM	-	-	-	-	-
CCCCC12CN3CC(C)(CN(C1)C3c1ccc(OCc3ccccc3)cc1)C2=O (stereo not drawn)	-	0	0	-	-	-
CCOc1ccc2c(c1)nc(SCC(=O)c1cccs1)n2C	?	?	25.1µM	0	?	0
